Drawing on ChEMBL document CHEMBL2218924, “A broad activity screen in support of a chemogenomic map for kinase signalling research and drug discovery” (Biochem J, 2013), this text covers residual activity for one compound.

Assay [1] has as its target T1, Serine/threonine-protein kinase TBK1 (Homo sapiens) (UniProt Q9UHD2).
T1 sequence (whole entry): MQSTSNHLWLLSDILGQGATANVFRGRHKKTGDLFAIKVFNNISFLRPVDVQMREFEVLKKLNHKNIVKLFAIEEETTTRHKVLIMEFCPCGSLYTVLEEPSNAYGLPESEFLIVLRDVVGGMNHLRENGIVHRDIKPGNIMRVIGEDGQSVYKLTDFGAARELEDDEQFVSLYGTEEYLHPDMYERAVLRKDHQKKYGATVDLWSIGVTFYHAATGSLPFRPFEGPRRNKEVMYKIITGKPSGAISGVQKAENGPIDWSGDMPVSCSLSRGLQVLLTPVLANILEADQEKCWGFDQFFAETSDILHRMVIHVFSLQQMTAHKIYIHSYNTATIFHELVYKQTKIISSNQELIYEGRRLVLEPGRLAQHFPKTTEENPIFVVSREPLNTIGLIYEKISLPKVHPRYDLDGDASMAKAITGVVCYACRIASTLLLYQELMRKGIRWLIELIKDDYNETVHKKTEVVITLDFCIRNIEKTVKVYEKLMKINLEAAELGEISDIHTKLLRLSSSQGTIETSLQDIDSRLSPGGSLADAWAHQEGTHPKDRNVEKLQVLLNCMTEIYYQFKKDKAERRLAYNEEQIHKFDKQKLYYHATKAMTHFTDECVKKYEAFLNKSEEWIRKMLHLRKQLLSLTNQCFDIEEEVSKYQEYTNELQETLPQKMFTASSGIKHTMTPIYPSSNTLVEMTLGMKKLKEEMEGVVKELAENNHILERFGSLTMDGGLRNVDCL
To be noted: at 10 µM.

The target of assay [2] is T2, TGF-beta receptor type-1 (Homo sapiens) (UniProt P36897).
T2 sequence (whole entry): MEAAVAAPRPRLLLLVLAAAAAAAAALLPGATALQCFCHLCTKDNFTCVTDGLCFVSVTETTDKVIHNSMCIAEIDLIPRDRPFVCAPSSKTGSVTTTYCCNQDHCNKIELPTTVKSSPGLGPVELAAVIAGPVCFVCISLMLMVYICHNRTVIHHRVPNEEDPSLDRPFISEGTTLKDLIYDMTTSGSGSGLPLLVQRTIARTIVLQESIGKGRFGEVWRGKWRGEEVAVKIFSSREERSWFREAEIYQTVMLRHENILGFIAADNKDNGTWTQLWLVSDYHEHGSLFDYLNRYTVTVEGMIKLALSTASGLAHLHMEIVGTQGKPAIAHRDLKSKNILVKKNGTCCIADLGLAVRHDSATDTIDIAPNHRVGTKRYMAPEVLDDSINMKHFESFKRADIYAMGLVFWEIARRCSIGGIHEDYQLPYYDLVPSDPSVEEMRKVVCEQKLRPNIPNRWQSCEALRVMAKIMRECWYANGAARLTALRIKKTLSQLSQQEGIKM
The conditions noted are these: at 1 µM.

Assay [3] has as its target T2, TGF-beta receptor type-1 (Homo sapiens). The conditions noted are these: at 10 µM.
Assay [4] addresses Insulin-like growth factor 1 receptor (Homo sapiens) (UniProt P08069). To be noted: at 1 µM.
The target is the same in assay [5]. The conditions noted are these: at 10 µM.
Assay [6] has as its target T3, Inhibitor of nuclear factor kappa-B kinase subunit alpha (Homo sapiens) (UniProt O15111).
T3 sequence (whole entry): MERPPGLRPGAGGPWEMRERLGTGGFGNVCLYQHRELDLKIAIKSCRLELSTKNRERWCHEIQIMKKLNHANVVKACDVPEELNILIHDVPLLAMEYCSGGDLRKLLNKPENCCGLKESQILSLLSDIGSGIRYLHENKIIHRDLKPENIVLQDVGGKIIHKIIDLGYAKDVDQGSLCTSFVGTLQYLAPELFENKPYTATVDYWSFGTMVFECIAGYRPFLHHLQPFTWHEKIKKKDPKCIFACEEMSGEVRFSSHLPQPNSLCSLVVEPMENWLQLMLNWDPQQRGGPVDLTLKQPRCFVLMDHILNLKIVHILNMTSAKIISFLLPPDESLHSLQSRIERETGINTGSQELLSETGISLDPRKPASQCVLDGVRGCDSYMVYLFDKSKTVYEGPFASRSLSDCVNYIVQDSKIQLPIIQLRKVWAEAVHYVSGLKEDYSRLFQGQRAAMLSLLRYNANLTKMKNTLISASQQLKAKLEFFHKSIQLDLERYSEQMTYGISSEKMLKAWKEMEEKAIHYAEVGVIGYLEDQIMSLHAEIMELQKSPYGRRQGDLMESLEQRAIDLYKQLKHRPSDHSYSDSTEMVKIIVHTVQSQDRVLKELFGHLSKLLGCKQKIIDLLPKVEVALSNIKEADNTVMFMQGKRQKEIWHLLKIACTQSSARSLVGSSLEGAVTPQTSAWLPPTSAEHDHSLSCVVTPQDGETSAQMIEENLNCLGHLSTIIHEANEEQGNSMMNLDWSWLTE
The conditions noted are these: at 1 µM.

Assay [7] deals with T3, Inhibitor of nuclear factor kappa-B kinase subunit alpha (Homo sapiens). To be noted: at 10 µM.
The target in assay [8] is T4, Inhibitor of nuclear factor kappa-B kinase subunit beta (Homo sapiens) (UniProt O14920).
T4 sequence (whole entry): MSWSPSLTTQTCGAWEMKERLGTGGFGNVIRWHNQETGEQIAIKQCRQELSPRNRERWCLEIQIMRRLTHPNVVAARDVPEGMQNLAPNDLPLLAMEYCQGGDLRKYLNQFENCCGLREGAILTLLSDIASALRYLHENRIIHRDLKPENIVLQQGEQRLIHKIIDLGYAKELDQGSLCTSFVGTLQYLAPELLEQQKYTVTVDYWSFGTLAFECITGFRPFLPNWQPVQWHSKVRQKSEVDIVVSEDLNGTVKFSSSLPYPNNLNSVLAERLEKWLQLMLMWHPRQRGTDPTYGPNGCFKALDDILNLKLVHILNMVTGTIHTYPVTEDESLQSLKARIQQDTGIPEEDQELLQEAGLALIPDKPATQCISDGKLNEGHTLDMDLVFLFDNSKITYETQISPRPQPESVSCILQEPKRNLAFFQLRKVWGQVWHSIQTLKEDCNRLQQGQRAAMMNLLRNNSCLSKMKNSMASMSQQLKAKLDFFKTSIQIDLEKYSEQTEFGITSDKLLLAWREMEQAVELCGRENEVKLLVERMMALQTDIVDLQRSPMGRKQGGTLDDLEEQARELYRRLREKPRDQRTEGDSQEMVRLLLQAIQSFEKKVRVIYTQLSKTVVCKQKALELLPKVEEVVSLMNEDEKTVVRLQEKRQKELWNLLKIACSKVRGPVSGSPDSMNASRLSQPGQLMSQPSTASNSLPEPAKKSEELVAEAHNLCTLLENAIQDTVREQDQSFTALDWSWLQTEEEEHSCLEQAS
The conditions noted are these: at 1 µM.

Assay [9] concerns the target T4, Inhibitor of nuclear factor kappa-B kinase subunit beta (Homo sapiens). To be noted: at 10 µM.
For assay [10], the target named is Insulin receptor (Homo sapiens) (UniProt P06213). The conditions noted are these: at 1 µM.
Chain of Insulin receptor (Homo sapiens) (P06213 28-758 limits assumed): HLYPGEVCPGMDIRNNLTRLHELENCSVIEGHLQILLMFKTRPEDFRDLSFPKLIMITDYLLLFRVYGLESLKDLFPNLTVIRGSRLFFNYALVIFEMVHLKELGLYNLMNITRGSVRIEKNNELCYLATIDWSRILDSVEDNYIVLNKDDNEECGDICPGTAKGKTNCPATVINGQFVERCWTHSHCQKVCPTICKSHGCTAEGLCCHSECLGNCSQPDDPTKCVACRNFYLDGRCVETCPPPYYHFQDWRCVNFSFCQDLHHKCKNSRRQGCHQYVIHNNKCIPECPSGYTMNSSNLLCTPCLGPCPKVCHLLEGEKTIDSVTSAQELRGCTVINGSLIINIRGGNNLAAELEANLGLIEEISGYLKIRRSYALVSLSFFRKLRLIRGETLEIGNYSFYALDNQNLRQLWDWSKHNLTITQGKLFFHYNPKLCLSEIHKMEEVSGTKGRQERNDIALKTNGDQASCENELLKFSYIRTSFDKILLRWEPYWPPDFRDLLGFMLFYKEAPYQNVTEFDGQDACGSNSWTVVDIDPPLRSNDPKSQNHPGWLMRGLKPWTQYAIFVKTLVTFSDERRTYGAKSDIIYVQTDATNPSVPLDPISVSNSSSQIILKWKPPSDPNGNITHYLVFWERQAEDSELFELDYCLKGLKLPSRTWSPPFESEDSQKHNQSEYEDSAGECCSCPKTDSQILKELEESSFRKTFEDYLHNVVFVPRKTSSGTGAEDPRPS
Chain of Insulin receptor (Homo sapiens) (P06213 763-1382 limits assumed): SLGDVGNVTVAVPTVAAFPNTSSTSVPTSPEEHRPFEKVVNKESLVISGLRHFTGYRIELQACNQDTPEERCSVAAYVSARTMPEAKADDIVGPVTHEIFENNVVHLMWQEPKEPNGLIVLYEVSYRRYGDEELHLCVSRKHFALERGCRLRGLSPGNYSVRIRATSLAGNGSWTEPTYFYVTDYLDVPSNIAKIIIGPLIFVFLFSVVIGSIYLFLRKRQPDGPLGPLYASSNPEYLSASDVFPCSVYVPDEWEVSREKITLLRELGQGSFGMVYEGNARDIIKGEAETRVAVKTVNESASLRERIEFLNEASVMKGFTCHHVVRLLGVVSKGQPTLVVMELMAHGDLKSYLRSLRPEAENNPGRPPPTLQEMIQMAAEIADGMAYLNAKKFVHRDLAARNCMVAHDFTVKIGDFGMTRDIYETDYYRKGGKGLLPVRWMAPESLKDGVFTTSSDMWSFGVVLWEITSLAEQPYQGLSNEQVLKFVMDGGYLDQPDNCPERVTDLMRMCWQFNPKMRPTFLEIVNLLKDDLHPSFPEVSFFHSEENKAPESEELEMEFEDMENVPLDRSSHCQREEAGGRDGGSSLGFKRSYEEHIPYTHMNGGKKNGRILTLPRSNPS

Chain of Insulin-like growth factor 1 receptor (Homo sapiens) (P08069 31-736 limits assumed): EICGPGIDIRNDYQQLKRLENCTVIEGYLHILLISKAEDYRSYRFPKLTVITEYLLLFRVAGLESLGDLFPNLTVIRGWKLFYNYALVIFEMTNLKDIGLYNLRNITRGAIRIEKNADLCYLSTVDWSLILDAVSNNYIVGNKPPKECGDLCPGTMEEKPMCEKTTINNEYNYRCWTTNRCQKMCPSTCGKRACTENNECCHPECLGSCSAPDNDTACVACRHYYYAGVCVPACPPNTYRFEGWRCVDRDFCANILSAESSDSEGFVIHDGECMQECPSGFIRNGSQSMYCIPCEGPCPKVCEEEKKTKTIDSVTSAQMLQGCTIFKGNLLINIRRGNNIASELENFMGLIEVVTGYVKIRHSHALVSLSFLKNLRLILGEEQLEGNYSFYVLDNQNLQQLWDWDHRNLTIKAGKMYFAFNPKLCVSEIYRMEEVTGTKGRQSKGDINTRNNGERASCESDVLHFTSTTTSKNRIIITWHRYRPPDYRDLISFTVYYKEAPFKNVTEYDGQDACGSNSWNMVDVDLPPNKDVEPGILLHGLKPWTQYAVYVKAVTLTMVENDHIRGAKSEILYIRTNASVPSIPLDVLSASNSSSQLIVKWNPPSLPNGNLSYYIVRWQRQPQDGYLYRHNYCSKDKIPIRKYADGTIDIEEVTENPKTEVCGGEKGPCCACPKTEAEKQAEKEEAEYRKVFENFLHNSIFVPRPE
Chain of Insulin-like growth factor 1 receptor (Homo sapiens) (P08069 741-1367 limits assumed): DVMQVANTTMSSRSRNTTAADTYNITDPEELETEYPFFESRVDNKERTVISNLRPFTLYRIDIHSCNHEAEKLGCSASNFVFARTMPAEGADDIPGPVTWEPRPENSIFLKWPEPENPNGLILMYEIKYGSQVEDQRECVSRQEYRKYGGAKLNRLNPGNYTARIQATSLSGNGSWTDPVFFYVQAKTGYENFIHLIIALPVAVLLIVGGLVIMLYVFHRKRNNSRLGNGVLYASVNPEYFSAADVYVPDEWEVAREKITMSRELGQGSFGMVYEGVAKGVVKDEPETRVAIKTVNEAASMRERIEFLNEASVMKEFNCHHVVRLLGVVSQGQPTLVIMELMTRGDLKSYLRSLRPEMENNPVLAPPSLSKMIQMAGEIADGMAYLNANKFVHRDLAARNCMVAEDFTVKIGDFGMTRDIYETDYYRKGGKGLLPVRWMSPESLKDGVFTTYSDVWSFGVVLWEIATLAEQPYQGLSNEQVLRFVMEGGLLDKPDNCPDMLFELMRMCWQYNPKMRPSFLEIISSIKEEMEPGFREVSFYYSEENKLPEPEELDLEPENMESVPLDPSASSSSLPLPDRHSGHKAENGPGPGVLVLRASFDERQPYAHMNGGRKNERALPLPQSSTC

With `O=C1NC(=O)c2c1c1c3ccccc3[nH]c1c1[nH]c3cc(Br)ccc3c21`, the residual activity came out at 54% in assay [1]; 100% in assay [2]; 98% in assay [3]; 96% in assay [4]; 99% in assay [5]; 89% in assay [6]. In addition, the residual activity was determined as 71% in [7], 77% in assay [8], 100% in assay [9] and 99% in assay [10].
